Reference: PubChem BioAssay (Tox21)
Several values for one entry are separate records, joined by “and”; a condition that tells them apart may be missing. Equal entries are not always repeated. Some structures have more than one record in an assay (separate samples or runs), and their calls can disagree. Activity calls are given as the source filed them. Unless noted, the call rests on the fitted dose curve; in most records, active means well fitted curve in the direction sought with a large enough effect in the repeat runs; inconclusive means weak or mixed curves; inactive means no such curve, though single readings can be large; an effect the other way counts as inactive or inconclusive.

Experiments:
[1] = qHTS assay to identify small molecule antagonists of the thyroid receptor (TR) signaling pathway - cell viability counter screen (AID 743064); further: nearly all actives have a fitted effect of over 50% in size; further: potency means the concentration at half of the fitted maximal effect
Method in brief: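 CellTiter-Fluor readout, 30 min at 37 °C/5% CO2, following 23.5 h incubation of GH3.TRE-Luc cells with test compound and 1 nM T3 (final).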

[2] = qHTS assay to identify small molecule antagonists of the thyroid receptor (TR) signaling pathway (AID 743065); further: nearly all actives have a fitted effect of over 55% in size; further: potency means the concentration at half of the fitted maximal effect
Method in brief: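 GH3.TRE-Luc rat pituitary cells (two TREs driving luciferase) were dosed with compound, then stimulated with 1 nM T3 (final) for 23.5 h at 37 C. ONE-Glo luminescence was the read-out, with CellTiter-Fluor fluorescence as the cytotoxicity counter-screen.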

[3] = test system: thyroid hormone receptor (rat, GH3 cells); assay: qHTS assay to identify small molecule agonists of the thyroid receptor (TR) signaling pathway (AID 743066; calls by dose curve)
[4] = qHTS assay to identify small molecule antagonists of the estrogen receptor alpha (ER-alpha) signaling pathway - cell viability counter screen (AID 743074; calls by dose curve;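 further: HEK293 cells carrying ER-alpha-UAS-bla reporter stimulated with 17beta-estradiol; nearly all actives have a fitted effect of over 45% in size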; further: potency means the concentration at half of the fitted maximal effect)
[5] = qHTS assay to identify small molecule antagonists of the estrogen receptor alpha (ER-alpha) signaling pathway using the BG1 cell line - cell viability counter screen (AID 743081);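 further: compound given together with 17beta-estradiol as the ER stimulus; nearly all actives have a fitted effect of over 45% in size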; further: potency means the concentration at half of the fitted maximal effect
Aromatase (Homo sapiens) = Aromatase (Homo sapiens) (UniProt P11511); assay: qHTS assay to identify aromatase inhibitors (AID 743083); further: nearly all actives have a fitted effect of over 55% in size; further: potency means the concentration at half of the fitted maximal effect
Sequence of Aromatase (Homo sapiens) (P11511 whole entry, looked up): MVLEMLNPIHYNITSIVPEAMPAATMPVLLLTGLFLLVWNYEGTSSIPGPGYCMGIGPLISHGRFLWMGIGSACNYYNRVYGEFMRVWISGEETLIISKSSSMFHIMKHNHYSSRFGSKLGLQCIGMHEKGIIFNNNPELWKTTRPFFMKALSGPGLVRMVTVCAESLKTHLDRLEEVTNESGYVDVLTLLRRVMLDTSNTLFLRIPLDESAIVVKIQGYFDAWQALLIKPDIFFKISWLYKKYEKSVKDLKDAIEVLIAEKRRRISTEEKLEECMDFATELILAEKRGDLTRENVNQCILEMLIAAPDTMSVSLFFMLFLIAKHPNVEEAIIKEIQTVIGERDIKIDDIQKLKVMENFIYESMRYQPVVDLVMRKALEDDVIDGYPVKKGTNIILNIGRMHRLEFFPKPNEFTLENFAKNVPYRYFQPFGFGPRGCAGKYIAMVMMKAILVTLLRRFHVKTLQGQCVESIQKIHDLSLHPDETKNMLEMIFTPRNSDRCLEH

[6] = target: Estrogen receptor (Homo sapiens) (UniProt P03372); assay: qHTS assay to identify small molecule antagonists of the estrogen receptor alpha (ER-alpha) signaling pathway (AID 743069; active means well fitted curve in the direction sought with a large enough effect in the signal ratio in the repeat runs, not every such curve was filed as active; inconclusive means weak or mixed curves, or effect the other way; inactive means no such curve, though single readings can be large or run the other way; the % refers to the signal ratio; further: potency means the concentration at half of the fitted maximal effect)
Sequence of Estrogen receptor (Homo sapiens) (P03372 whole entry, looked up): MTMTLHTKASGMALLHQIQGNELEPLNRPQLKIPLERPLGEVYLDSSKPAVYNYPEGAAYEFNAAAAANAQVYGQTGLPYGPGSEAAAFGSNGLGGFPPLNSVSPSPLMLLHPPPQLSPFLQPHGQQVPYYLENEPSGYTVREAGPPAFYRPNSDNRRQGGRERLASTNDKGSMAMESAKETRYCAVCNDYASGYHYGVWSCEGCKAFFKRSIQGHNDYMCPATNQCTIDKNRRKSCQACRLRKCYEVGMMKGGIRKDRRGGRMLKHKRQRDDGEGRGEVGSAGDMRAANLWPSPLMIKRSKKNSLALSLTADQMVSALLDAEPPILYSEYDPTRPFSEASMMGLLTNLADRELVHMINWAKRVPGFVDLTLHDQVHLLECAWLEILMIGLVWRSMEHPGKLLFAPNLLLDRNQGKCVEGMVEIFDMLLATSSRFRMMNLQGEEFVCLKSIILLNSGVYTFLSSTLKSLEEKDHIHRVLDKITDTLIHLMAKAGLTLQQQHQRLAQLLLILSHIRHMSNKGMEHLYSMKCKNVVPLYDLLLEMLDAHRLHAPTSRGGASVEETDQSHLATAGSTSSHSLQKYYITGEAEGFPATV
Method in brief: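 Reporter cells (ER-alpha-bla, HEK293 background) are conditioned overnight in stripped-serum medium (2% charcoal-stripped FBS). Compound and 17beta-estradiol exposure runs 18 hr at 37C, 5% CO2.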

[7] = target: Estrogen receptor (Homo sapiens) (UniProt P03372); assay: qHTS assay to identify small molecule agonists of the estrogen receptor alpha (ER-alpha) signaling pathway (AID 743075; calls by dose curve;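 further: HEK293 GripTite cells with ER-alpha and UAS-driven beta-lactamase reporter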; further: potency means the concentration at half of the fitted maximal effect)
[8] = target: Estrogen receptor (Homo sapiens) (UniProt P03372); assay: qHTS assay to identify small molecule agonists of the estrogen receptor alpha (ER-alpha) signaling pathway using the BG1 cell line (AID 743079); further: nearly all actives have a fitted effect of over 20% in size
[9] = qHTS assay to identify small molecule antagonists of the estrogen receptor alpha (ER-alpha) signaling pathway using the BG1 cell line (AID 743080; calls by dose curve;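 further: BG1 cells stimulated with 17beta-estradiol alongside compound; nearly all actives have a fitted effect of over 25% in size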; further: potency means the concentration at half of the fitted maximal effect); conditions: BG1Luc4E2 ERE-luciferase antagonist mode, luminescence; activity change, negative = inhibition: at 70.3 µM (top of the series) unless noted
Method in brief: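 Quantitative HTS on the Tox21 10K library: BG1 cells with endogenous ER-alpha and ERE-luciferase reporter, 17beta-estradiol stimulation, 21.5 h compound exposure, luminescence endpoint with parallel fluorescence cytotoxicity counter-read.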

Measured: Potency

CCCC[n+]1cccc(C)c1
inactive: [1] | [2] | [3] | [4] | [5] | Aromatase (Homo sapiens)

CCC(=O)C(CC(C)N(C)C)(c1ccccc1)c1ccccc1 (stereo not given)
active: [1] 24.4 µM and 27.1 µM and 33 µM | [2] 27.4 µM and 30.4 µM and 41.5 µM
inactive: all other assays above

CCCC[N+]1(C)CCCCC1
inactive: [1] | [2] | [3] | [4] | [5] | Aromatase (Homo sapiens)

CCCCCC[n+]1ccccc1
inactive: [1] | [2] | [3] | [4] | [5] | Aromatase (Homo sapiens)

COc1ccccc1N
inactive: [1] | [2] | [3] | [4] | [5] | Aromatase (Homo sapiens)

COc1ccc(N)cc1
inactive: [1] | [2] | [3] | [4] | [5] | Aromatase (Homo sapiens)

Cc1cc(-c2ccc(N)c(C)c2)ccc1N
active: [7] 19.2 nM [inconclusive] and 48.8 µM [inconclusive] and 61.7 µM [inconclusive]
not listed: [9]
inactive: all other assays above

Nc1ccc(Cl)cc1
active: [6] 9.95 µM [inconclusive]
inactive: all other assays above

N#CS
inactive: [1] | [2] | [3] | [4] | [5] | Aromatase (Homo sapiens)

CCC[N+]1(C)CCCCC1
inactive: [1] | [2] | [3] | [4] | [5] | Aromatase (Homo sapiens)

CC[N+]1(C)CCCC1
inactive: [1] | [2] | [3] | [4] | [5] | Aromatase (Homo sapiens)

Nc1ccc(-c2ccc(N)cc2)cc1
inactive and 1.92 µM (active): Aromatase (Homo sapiens)
not listed: [9]
inactive: all other assays above

CCCCn1cc[n+](C)c1C
inactive: [1] | [2] | [3] | [4] | [5] | Aromatase (Homo sapiens)

CCCCCCCCCCCCCC[P+](CCCCCC)(CCCCCC)CCCCCC
inactive: [3]
active: [1] 6.14 µM and 5.49 µM and 3.06 µM | [2] 3.87 µM and 4.36 µM and 2.43 µM | [6] 982 nM [inconclusive] and 985 nM [inconclusive] and 775 nM [inconclusive] | [4] 13.9 µM and 11.1 µM | [9] 4.88 µM and 3.89 µM and 3.43 µM | [5] 19.4 µM and 13.8 µM | Aromatase (Homo sapiens) 6.14 µM and 3.89 µM and 1.09 µM
